Measurements as given in PubChem BioAssay (Tox21).
Records with an inconclusive call do not appear. Activity calls are given as the source filed them. The call rests on the fitted dose curve; in most records, active means well fitted curve in the direction sought with a large enough effect in the signal ratio in the repeat runs (not every such curve was filed as active); inconclusive means weak or mixed curves, or a change in a side signal; inactive means no such curve, though single readings can be large or run the other way; the % refers to the signal ratio.

Experiment: qHTS assay to identify small molecule agonists of the NFkB signaling pathway (AID 1159509)
Settings: NFkB-bla ME-180 cells, beta-lactamase FRET ratio, 5 h; series mostly up to 61 µM
Description: National Center for Advancing Translational Sciences [NCATS]
NIH Chemical Genomics Center [NCGC]
U.S. Environmental Protection Agency [EPA]
National Institutes of Environmental Health Sciences [NIEHS]
National Toxicology Program [NTP]
U.S. Food and Drug Administration [FDA]
Transcription factors and their stimulated target gene expression play pivotal roles across many cellular processes including responses to environmental stimuli. Proper regulation of associated pathways is critical to maintain cell health and function. Constitutive activation of transcription factor pathways has been implicated in tumors as it may block cellular functions such as apoptosis and lead to invasion and metastasis. One important transcription factor that stimulates gene expression in response to cytokines, UV radiation, and other stimuli is nuclear factor-kappa B (NFkB). To measure activation of the NFkB pathway, the CellSensor NFkB-bla ME-180 cell line (Life Technologies, Carlsbad, CA) that stably expresses beta-lactamase reporter gene under the regulation of a NF-kB response element was used. This assay allows measurement of the NFkB pathway activity induced by compounds in a ME-180 cell line. This system quantitates NF-kB activity using a FRET-based assay system where beta-lactamase expression disrupts FRET, allowing for fluorescent measurement of activity. This cell line has been used to screen the Tox21 10K compound library and to identify compounds that induce the NFkB pathway activity.
Tox21 Assay Protocol Summary:
NFkB-bla ME-180 cells were dispensed at 2,000 cells/6 uL of assay medium per well into black wall/clear-bottom 1536-well plates using a Multidrop Combi (ThermoFisher Scientific, Waltham, MA) dispenser. After the assay plates were incubated at 37 C and 5% CO2 for an overnight, 23 nL of compounds dissolved in DMSO, positive controls or DMSO only was transferred to the assay plate by a Pintool station (Kalypsys, San Diego, CA). The assay plates were incubated at 37 C and 5% CO2 for 5 hr. One uL of LiveBLAzer B/G FRET substrate (Life Technologies) was added using a Flying Reagent Dispenser (Aurora Discovery, San Diego, CA) and the plates were incubated at room temperature for 1.5 hr. Fluorescence intensity (405 nm excitation, 460 nm and 530 nm emissions) was measured using an Envision plate reader (PerkinElmer, Shelton, CT).
With CCCCCC the outcome was “inactive”.
With CC(C)N=C=NC(C)C the outcome was “inactive”.
For CCCCCCCCCCCCCCN(C)C, the outcome was “inactive”.
In the case of CC(=O)OCCC1CCCCC1, the outcome is reported as “inactive”.
With O=S(=O)(O)CO the outcome was “inactive”.
For Nc1ccc(S(=O)(=O)NCc2ccccc2)cc1, the outcome was “inactive”.
In the case of O=C(O)/C=C/c1ccc(O)c(O)c1, the outcome is reported as “inactive”.
In the case of O=NN(CCCl)C(=O)NCCCl, the outcome is reported as “inactive”.
For Nc1ccc(F)cc1, the outcome was “inactive”.
In the case of Cc1ccc(N(CC2=NCCN2)c2cccc(O)c2)cc1, the outcome is reported as “inactive”.
For OCC(CO)n1cnc(-c2ccc(F)cc2)c1-c1ccnc(Oc2ccccc2)n1, the outcome was “inactive”.
With COc1ccc(CCN(C)CCCN2CCc3cc(OC)c(OC)cc3CC2=O)cc1OC the outcome was “inactive”.
In the case of NC(=O)CCCCC(N)=O, the outcome is reported as “inactive”.
With CC(=O)C(C)=O the outcome was “inactive”.
In the case of CCCCCCCCCCCCCCCC(=O)OCC, the outcome is reported as “inactive”.
With CCN(CC)CCOC(=O)C(c1ccccc1)c1ccccc1 the outcome was “inactive”.
In the case of O=C1OC[C@H](Cc2cccc(O)c2)[C@H]1Cc1cccc(O)c1, the outcome is reported as “inactive”.
With CC(C)(O)CCc1ccccc1 the outcome was “inactive”.
In the case of CC(O)Cn1cnc2c1c(=O)n(C)c(=O)n2C (stereo not given), the outcome is reported as “inactive”.
With CC(C)(C)C1(CCc2ccc(Cl)cc2)CO1 (stereo not given) the outcome was “inactive”.
For CCN(Cc1cccc(S(=O)(=O)O)c1)c1ccc(C(=C2C=CC(=[N+](CC)Cc3cccc(S(=O)(=O)O)c3)C=C2)c2ccccc2S(=O)(=O)[O-])cc1, the outcome was “inactive”.
For Oc1ccc2c(c1)Cc1ccccc1-2, the outcome was “inactive”.
For CCOC(=O)c1c(N)sc2c1CCN(Cc1ccccc1)C2, the outcome was “inactive”.
For Cc1ccc2c(c1[N+](=O)[O-])C(=O)c1ccccc1C2=O, the outcome was “inactive”.
With CCCc1nc2c(C)cc(-c3nc4ccccc4n3C)cc2n1Cc1ccc(-c2ccccc2C(=O)O)cc1 the outcome was “inactive”.
With CCN(CC)CCOc1ccccc1C(=O)CCc1ccccc1 the outcome was “inactive”.
For O=C(O)CN1C(=O)c2cccc3cccc(c23)C1=O, the outcome was “inactive”.
In the case of CCC(CO)(CO)[N+](=O)[O-], the outcome is reported as “inactive”.
In the case of CC(=O)OCC(C)C, the outcome is reported as “inactive”.
For CC(C)N(C)C, the outcome was “inactive”.
For CCOC(=O)c1ccc(NC(=O)CN2CCCCC2)cc1, the outcome was “inactive”.
For O=C(O)CCC(=O)OC[C@@H](NC(=O)C(Cl)Cl)[C@H](O)c1ccc([N+](=O)[O-])cc1, the outcome was “inactive”.
With CCN(CC)C(=O)/C(C#N)=C/c1cc(O)c(O)c([N+](=O)[O-])c1 the outcome was “inactive”.
In the case of COc1ccc(C2C(=O)c3ccccc3C2=O)cc1, the outcome is reported as “inactive”.
With C=CCOC(=O)COCCC(C)C the outcome was “inactive”.
In the case of CC(C)c1ccc(C#N)cc1, the outcome is reported as “inactive”.
With CC(C)C1CCC(C(=O)N[C@H](Cc2ccccc2)C(=O)O)CC1 (stereo not given in full) the outcome was “inactive”.
With COC(C)(C)OC the outcome was “inactive”.
With COc1ccc(C(=O)NCc2ccc(OCCN(C)C)cc2)cc1OC the outcome was “inactive”.
In the case of Cc1cccc(C)c1NC(=O)c1cc(S(N)(=O)=O)c(Cl)cc1O, the outcome is reported as “inactive”.
